The values below come from PubChem BioAssay.

A number with no mark means an inactive call. Activity calls are given as the source filed them. The rule behind the calls is not given here.

The assay can be described thus: chitosan synthesis blockers in C. neoformans – flow cytometry, Cibacron Brilliant Red staining (AID 1347148).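 Note: compound exposure lasted three days at 37 degrees C.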 The note with it: Cryptococcus neoformans chitosan, active compounds read low; at 10 µM unless noted. (In general: A flow cytometer gives signals particle by particle.)
With `CCCCCCCCCCCCCCCC(=O)OC[C@@H](COP(=O)(O)O)OC(=O)CCCCCCCCCCCCCCC`, the fold fluorescence is 3.86. Consider `C=CCNC1=C2C[C@H](C)C[C@@H](OC)[C@@H](O)[C@H](C)/C=C(\C)[C@@H](OC(N)=O)[C@H](OC)/C=C\C=C(/C)C(=O)NC(=CC1=O)C2=O`, for which the fold fluorescence was 7.27 [at 85.4 µM]. Take `CC[C@@]1([C@@H]2O[C@@H]([C@H]3O[C@@](O)(CO)[C@H](C)C[C@@H]3C)C[C@@H]2C)CC[C@H]([C@]2(C)CCC3(C[C@H](O)[C@@H](C)[C@@H]([C@@H](C)[C@@H](OC)[C@H](C)C(=O)O)O3)O2)O1` (stereo not given in full): the fold fluorescence was 4.7 [at 72.2 µM].

Regarding `CCCCC[C@@H](O)/C=C/[C@H]1[C@@H](C/C=C\CCCC(=O)O)[C@H](O)C[C@@H]1O`, the fold fluorescence is 4.83. As for `C[C@H](N)C1CCC(C(=O)Nc2ccncc2)CC1` (stereo not given in full), the fold fluorescence was 2.94 [at 202.1 µM]. To `CNC(=O)[C@@H]1O[C@H](n2cnc3c(NCc4cccc(I)c4)ncnc32)C(O)[C@@H]1O` (stereo not given in full) belongs 4.36 [at 98 µM]; to `CCCCCCCCCCCCCCCC(=O)C1=C(O)[C@H](CO)OC1=O`, 2.82 [at 135.7 µM] (active).

For `CN(C)C[C@H](O)Cn1c2ccc(Br)cc2c2cc(Br)ccc21`, the fold fluorescence was 6.53 [at 117.3 µM].

In the case of `CCCCC[C@@H](O)/C=C/[C@H]1[C@H](C/C=C\CCCC(=O)O)[C@H](O)C[C@H]1O`, the fold fluorescence was 4.85. Regarding `CCCCCCCCCCCCCCC[C@H](O)[C@@H](CO)NC(C)=O`, the fold fluorescence is 4.64. In the case of `CC(C)=CCC(O)C1=CC(=O)c2c(O)ccc(O)c2C1=O` (stereo not given) it was 6.4 [at 173.4 µM]; in that of `CCCCC[C@@H](O)/C=C/[C@H]1[C@H](C/C=C\CCCC(=O)O)[C@@H]2CO[C@H]1C2`, 4.13; in that of `OC[C@@H]1NC[C@H](O)[C@H](O)[C@H]1O`, 8.15 [at 306.4 µM]. In the case of `C[S@](=O)c1ccc(-c2nc(-c3ccc(F)cc3)c(-c3ccncc3)[nH]2)cc1` it was 8.78 [at 132.5 µM]; in that of `O=C(O)CNC(=O)[C@H](CS)Cc1ccccc1`, 3.85 [at 197.4 µM]. On to `CCCCC[C@H](O)c1cccc(OCc2ccc3ccccc3n2)c1`, for which the fold fluorescence is 5.53.

For `CC(C)[C@@H](O)CC[C@H](C)[C@@H]1CC[C@@H]2[C@H]3CC=C4C[C@H](O)CC[C@@]4(C)[C@@H]3CC[C@]21C`, the fold fluorescence was 4.41 [at 124.2 µM]. `COc1ccc(CCN(C)CCC[C@@](C#N)(c2cc(OC)c(OC)c(OC)c2)C(C)C)cc1OC`: the fold fluorescence is 4.22 [at 103.2 µM]. Regarding `CCCCC[C@@H](O)/C=C/[C@H]1[C@H](C/C=C\CCCC(=O)O)[C@@H](O)C[C@@H]1O`, the fold fluorescence is 4.53. For the molecule `CCCCCCCC/C=C\CCCCCCCCOC[C@@H](COP(=O)([O-])OCC[N+](C)(C)C)OC(C)=O`, the fold fluorescence was 3.92. To `CCCCCCCCCCCCCCC[C@H](O)[C@@H](CO)NC(=O)CCCCCCC` belongs 6.03; to `CN(CCc1ccc(Cl)c(Cl)c1)C[C@H](O)COc1ccc(NS(C)(=O)=O)cc1`, 3.81 [at 111.8 µM]; to `C=C[C@@H]1CN2CCC1C[C@H]2[C@H](O)c1ccnc2ccc(OC)cc12` (stereo not given in full), 3.61 [at 154.1 µM]. As for `CC1(COc2ccc(C[C@@H]3SC(=O)NC3=O)cc2)CCCCC1`, the fold fluorescence was 5.39. In the case of `COc1ccc(CCCO[C@@H](Cn2ccnc2)c2ccc(OC)cc2)cc1` it was 7.02 [at 136.4 µM]. Consider `C1CCC[C@H]2CCCN3CC[C@@H](CCCCCC[C@@H]4CCCN5CC[C@@H](CC1)O[C@@H]45)O[C@@H]23`, for which the fold fluorescence is 6.06 [at 11.2 µM].

As for `CC(=O)[C@@H]1[C@@H](C#N)C[C@@H]2[C@H]3CC=C4C[C@H](O)CC[C@@]4(C)[C@@H]3CC[C@]21C`, the fold fluorescence was 3.64 [at 146.4 µM]. To `O[C@H]1C=C2CCN3Cc4cc5c(cc4C(C23)[C@@H]1O)OCO5` (stereo not given in full) belongs 10.6 [at 174 µM].

On to `COC(C)(C)CCC[C@H](C)C/C=C/C(C)=C/C(=O)O`, for which the fold fluorescence was 5.1. In the case of `COC(=O)[C@H]1[C@@H]2C[C@@H]3c4[nH]c5ccccc5c4CCN3C[C@H]2CC[C@H]1O` it was 3.91 [at 141.1 µM]; in that of `C=C1CC[C@@H](O)C/C1=C/C=C1\CCC[C@]2(C)[C@@H]1CC[C@H]2[C@@H](C)CC[C@H](O)C(C)(C)O`, 6.63; in that of `O=C(NC[C@H]1CCCCN1)c1cc(OCC(F)(F)F)ccc1OCC(F)(F)F`, 6.98 [at 120.7 µM]. In the case of `C=C1CC[C@@H](O)C/C1=C/C=C1\CCC[C@]2(C)[C@@H]1CC[C@H]2[C@@H](C)CCCC(C)(C)O` it was 5.68; in that of `COc1cc2c3cc1Oc1c(OC)c(OC)cc4c1[C@H](Cc1ccc(OC(=O)c5ccc([N+](=O)[O-])cc5)c(c1)Oc1ccc(cc1)C[C@H]3N(C)CC2)N(C)CC4`, 5.83 [at 66 µM]; in that of `C=C1/C(=C\C=C2/CCC[C@]3(C)[C@@H]2CC[C@H]3[C@@H](C)CCCC(C)(C)O)C[C@H](O)C[C@H]1O`, 7.1. As to `CCCCC[C@@H](O)/C=C/[C@H]1[C@@H]2C/C(=C/CCCC(=O)O)C[C@@H]2C[C@@H]1O`, the fold fluorescence was 4.8.

Turning to `CC[C@H](C)[C@H](N)C(=O)N[C@@H](CC(N)=O)C(=O)N[C@@H](CC(C)C)C(=O)N[C@@H](CCCCN)C(=O)N[C@@H](C)C(=O)N[C@@H](CC(C)C)C(=O)N[C@@H](C)C(=O)N[C@@H](C)C(=O)N[C@@H](CC(C)C)C(=O)N[C@@H](C)C(=O)N[C@@H](CCCCN)C(=O)N[C@@H](CCCCN)C(=O)N[C@H](C(=O)N[C@@H](CC(C)C)C(N)=O)[C@@H](C)CC`, the fold fluorescence is 3.8 [at 33.8 µM]. Turning to `O=C(O)CCC/C=C\C[C@H]1[C@H](/C=C/[C@H](O)COc2cccc(C(F)(F)F)c2)[C@@H](O)C[C@H]1O`, the fold fluorescence is 4.62. Turning to `CCCCC(C)(O)C/C=C/[C@H]1[C@H](CCCCCCC(=O)O)C(=O)C[C@@H]1O` (stereo not given in full), the fold fluorescence was 3.98.

In the case of `COC(=O)C1=C(C)NC(C)=C(C(=O)OCCSc2ccccc2)[C@H]1C`, the fold fluorescence was 8.74 [at 138.3 µM].
